Screening results deposited in PubChem by several laboratories.
MITF TRPM1 HTS: activators of MITF-driven TRPM1 promoter reporter, primary screen, cell-based, SK-MEL-5, luciferase, single point; SK-MEL-5 TRPM1-promoter luciferase, 24 h; % of positive control, neutral wells = 0; activation, % at 12.5 µM; 0.75% of 300,000 active; AID 588334, 2011;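 active means mean activation of at least 80% with every replicate also reaching 80%; inconclusive means mean reaches 80% but some replicate falls short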
FGF22 binding: binders of human FGF22 protein, primary screen, FGF22 synaptogenesis inhibitor project, biophysical, thermal shift, single point; Fibroblast growth factor 22 (Homo sapiens), Q9HCT0; recombinant FGF22 thermal shift, SYPRO orange fluorescence; percent of sucrose octasulfate shift, DMSO zero; activity (Tm shift, normalised), % at 9.99 µM; 1.5% of 340,000 active; AID 651658, 2012;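 active means mean Tm shift, scaled 0 neutral to 100 positive control, at about 1.3% or above, every replicate too, limit read from the data; inconclusive means no clear call, values can overlap the other calls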
Target sequence (Q9HCT0 whole entry, looked up): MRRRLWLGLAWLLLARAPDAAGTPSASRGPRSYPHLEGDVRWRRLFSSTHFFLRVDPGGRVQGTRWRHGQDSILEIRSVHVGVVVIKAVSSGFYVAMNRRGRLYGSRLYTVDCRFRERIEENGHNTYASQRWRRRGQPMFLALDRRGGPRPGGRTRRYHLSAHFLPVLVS
esBAF inh: Bmi1 luciferase reporter increase in mESCs, primary screen, esBAF inhibitor project, mouse ES cells, Bmi1 luciferase knock-in, single point; 24 h; 100% = twice the neutral-well signal; reporter increase, % at 12.5 µM; 2% of 350,000 active; AID 602393, 2012; in the data active means activation above about 40%; inconclusive means no clear call, values can overlap the other calls;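 further: a rise in the Bmi1 reporter signal indicates esBAF inhibition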
MLL AF4-AF9 inh: inhibitors of AF4 peptide binding to AF9, primary screen, biochemical, AlphaScreen, biotin-AF4 peptide, FLAG-AF9, single point; Protein AF-9 (Homo sapiens), P42568; inhibition, % at 10 µM; 0.47% of 350,000 active; AID 651704, 2012;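 active means every replicate reaching a set inhibition limit, whatever the replicate mean, cut at about 25% in these data; inconclusive means mean inhibition reaches that limit but some replicates miss it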
SMARCA2 act: SMARCA2 (BRM) function activators, primary screen, cell-based, luminescence, high throughput; activation, % at 9.1 µM; MG213 cells, MMTV-luciferase reporter, dexamethasone, overnight; 1% of 370,000 active; AID 652017, 2013; in the data active means activation above about 7.8%
Wnt bcat act: Wnt/beta-catenin pathway activators, primary screen, cell-based, plate reader, single point | Wnt/beta-catenin reporter cell assay, activator | activation, % at 9.35 µM | 1.2% of 300,000 active; in the data active means activation above about 30%, passing the limit was not always enough; inconclusive means no clear call, values can overlap the other calls
Hits are given with their value; i = inactive; ? = inconclusive; nt = not tested or not shown. Sampled rows, rich in hits. Any-hit rate of the full collection: about 4.3%.

SMILES | MITF TRPM1 HTS | FGF22 binding | esBAF inh | MLL AF4-AF9 inh | SMARCA2 act | Wnt bcat act
Cn1cnc(S(=O)(=O)N2CCCCN3[C@@H](CO)[C@H](c4ccc(C5=CCCC5)cc4)[C@@H]3C2)c1 | nt | i | nt | i | nt | nt
O=C(NCCc1ccc2c(c1)OCCO2)c1cc(F)cc(F)c1 | i | nt | nt | nt | i | i
CCOC(=O)[C@@H]1[C@H]2COc3ccccc3[C@@H]2N2C(=O)N(c3ccc(Cl)cc3)C(=O)[C@]12C | i | 44 | i | i | i | i
O=C1CC(C(=O)Nc2ccc(Cl)cc2)n2ncnc2N1 (stereo unspecified) | i | i | nt | i | i | i
COC(=O)CNC(c1ccccc1)c1cc(Br)ccc1NC(C)=O (stereo unspecified) | i | 43 | i | i | i | nt
Clc1cccc(CNc2ccn3nc(-c4cccs4)cc3n2)c1 | nt | i | 59 | i | i | 49
Cc1ccc(S/C=C\C(=O)c2ccccc2)cc1 | i | i | nt | i | i | 55.9
CCOC(=O)CC1COCCN1C(=O)c1ccc2oc(Cc3ccccc3)nc2c1 (stereo unspecified) | ? | i | 52 | i | i | i
CCOC(=O)c1nc(NCc2ccccc2)c2ccccc2n1 | i | 43.7 | nt | i | i | i
O=S1(=O)c2ccc(N3CC[C@@H](O)C3)cc2OCCCN1C1CC1 | nt | nt | nt | nt | i | nt
CCOC(=O)c1sc(=NC(=O)CCSc2ccccc2)n(C)c1C | 114 | i | nt | i | i | i
COC(=O)[C@]12C[C@H](CC(=O)NCCc3ccccc3OC)C(=O)N(Cc3cccc4ccccc34)C1=C[C@H](C(C)C)O[C@@H]2C1CC1 | nt | nt | nt | nt | i | nt
O=C(Nc1ccc2c(c1)CCC2)c1ccc(F)c(S(=O)(=O)N2CCOCC2)c1 | i | nt | nt | nt | i | 83.0
CN(C)CCCN(Cc1cc2cc3c(cc2[nH]c1=O)OCO3)C(=S)Nc1ccccc1 | i | 43.0 | i | i | i | i
CN(C)CC#Cc1ccc([C@@H]2[C@H]3CN(CC4CC4)CCCCN3[C@H]2CO)cc1 | nt | i | nt | 26 | nt | nt
O=C(Cc1ccc(Cl)cc1)N1CCC2(CC1)NCCc1[nH]cnc12 | i | i | i | i | i | i
Cc1cc(C(=O)Nc2cccc3c2O[C@@H](CN(C)C(=O)Nc2ccc(C(F)(F)F)cc2)[C@H](C)CN([C@H](C)CO)C3=O)n(C)n1 | nt | i | i | i | nt | nt
C[C@H](CO)N1C[C@H](C)[C@@H](CN(C)C(=O)Nc2ccccc2)Oc2ccc(NS(=O)(=O)c3ccccc3)cc2CC1=O | nt | i | i | i | nt | nt
COc1ccc(/C=C(/C#N)S(=O)(=O)c2ccc(C)cc2)cc1 | nt | nt | i | nt | i | i
COC(=O)CSc1nc2ccccc2c(=O)n1C | i | nt | i | nt | i | 41.7
CCCc1ccc(-c2csc(NC(=O)C3=COCCO3)n2)cc1 | i | i | 64.6 | i | i | i
CCOC(=O)CSc1ncnc2c(C(=O)OCC)c3n(c12)CCC3 | i | 43 | nt | i | i | i
CCOC(=O)C1(CCOc2ccccc2)CCN(Cc2ccncc2)CC1 | i | i | i | i | i | i
CCOC(=O)Sc1nc2ncncc2[nH]1 | i | 43.3 | i | i | i | i
CO[C@H]1CN(C)C(=O)c2cc(NC(=O)Nc3ccccc3)ccc2OC[C@H](C)N(C(C)=O)C[C@@H]1C | nt | i | i | i | nt | nt
SMILES | MITF TRPM1 HTS | FGF22 binding | esBAF inh | MLL AF4-AF9 inh | SMARCA2 act | Wnt bcat act
COc1ccc(S(=O)(=O)Nc2ccc3c(c2)C(=O)N([C@@H](C)CO)C[C@H](C)[C@H](CN(C)C)O3)cc1 | nt | i | i | i | nt | nt
CCOc1cnn(-c2cc(Oc3ccc(C)cc3)ncn2)c(=O)c1Cl | i | nt | nt | nt | i | nt
Cc1ccc(NC(=O)COC(=O)CCc2c[nH]c3ccccc23)cc1[N+](=O)[O-] | i | 43.0 | i | i | i | i
Cc1cc(C(=O)COC(=O)c2ccc(Cl)c(S(N)(=O)=O)c2)c(C)n1C1CC1 | 97.2 | i | 77.8 | i | i | 44.6
CN(C)c1ccc(NC(=O)CN2CCc3ccccc3C2)cc1 | i | i | 43.8 | i | i | i
COc1ccccc1-c1ccc(OCCCN2CCC(C(O)(c3ccccc3)c3ccccc3)CC2)cc1 | nt | i | nt | i | i | i
O=C(Nc1ccc2c(c1)OCCO2)c1cccc(S(=O)(=O)N2CCCCC2)c1 | i | nt | i | nt | i | nt
CSc1nc2sc3c(c2c(=O)[nH]1)CCC(C)C3 (stereo unspecified) | i | nt | 62 | nt | i | nt
CCC(=O)N[C@@H]1C=C[C@H](CC(=O)NCc2ccccc2F)O[C@H]1CO | nt | i | i | i | nt | nt
COc1cccc(NC(=O)c2ccccc2F)c1 | 87 | i | i | i | i | ?
COC(=O)CSc1nnc(-c2cccs2)o1 | nt | nt | nt | nt | i | nt
C[C@@H]1CN([C@@H](C)CO)C(=O)c2cccc(NC(=O)c3nc4ccccc4s3)c2O[C@H]1CN(C)Cc1ccc(C(=O)O)cc1 | nt | i | i | i | nt | nt
Cn1cc(SCC(=O)Nc2nccs2)c2ccccc21 | nt | i | 68 | i | i | i
O=C(CSc1nc(N2CCCCC2)nc(N2CCCCC2)n1)c1ccccc1 | nt | nt | i | nt | i | i
Cc1cnc(NC(=O)CCNC(=O)c2ccccc2Cl)s1 | i | i | i | i | i | 46
CO[C@@H]1CN(C)C(=O)c2ccc(NS(C)(=O)=O)cc2OC[C@H](C)N(C(=O)C2CCCC2)C[C@H]1C | nt | nt | nt | i | nt | nt
O=C(C[C@H]1CC[C@H]2[C@@H](COC[C@@H](O)CN2Cc2cc(F)ccc2F)O1)NCc1ccc(Oc2ccccc2)cc1 | nt | i | i | i | nt | nt
Cc1ccc(NC(=O)c2nnn(-c3cc(C)cc(C)c3)c2N)cc1 | nt | nt | 48.5 | nt | i | 31.2
O=C(O)[C@H](Cc1ccccc1)N1C(=O)c2c(Cl)c(Cl)c(Cl)c(Cl)c2C1=O | nt | 5.8 | i | i | i | i
C[C@@H]1CN([C@@H](C)CO)C(=O)c2cccc(NC(=O)c3nc4ccccc4s3)c2O[C@H]1CN(C)Cc1ccc(C(F)(F)F)cc1 | nt | i | i | i | nt | nt
CSCCC1C(C#N)=C(N)Oc2n[nH]c(-c3cccs3)c21 (stereo unspecified) | i | nt | i | nt | i | i
